Measured values published in PubChem BioAssay (NCI).
About 79,000 compounds went through this panel and 15% of them were active in at least one assay; those are over-represented in the sample as a whole. Activity calls are given as the source filed them. Cut-off read from the data, not from the text of the source: active = growth inhibition above about 70%; inactive = the rest.

Key:
[1] = NCI Yeast Anticancer Drug Screen. Data for the rad52 strain (AID 147);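 note: 0% = growth of vehicle-treated control cultures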; settings: S. cerevisiae rad52 mutant growth inhibition, stronger effect = higher value
Summary of the method: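 Growth of repair-deficient yeast cells was compared between compound-treated and vehicle-treated cultures to give percent inhibition.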

[2] = NCI Yeast Anticancer Drug Screen. Data for the wt1 strain (AID 149);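 note: 0% = growth of vehicle-treated wt1 cultures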; settings: S. cerevisiae wt1 strain (SPY 50644) growth inhibition, stronger effect = higher value
Summary of the method: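 Measured: growth of wt1 yeast under compound versus vehicle treatment, reported as inhibition.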

[3] = NCI Yeast Anticancer Drug Screen. Data for the rad50EPP+ strain (AID 151);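 note: 0% = growth of vehicle-treated control cultures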; settings: S. cerevisiae rad50 mutant strain, stronger effect = higher value
Summary of the method: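 Measured: growth inhibition of rad50EPP+ yeast. Reference: vehicle-treated controls. Screen uses strains with defined genetic alterations in DNA damage repair or cell cycle control.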

[4] = NCI Yeast Anticancer Drug Screen. Data for the mgt1 strain (AID 153); settings: S. cerevisiae mgt1 mutant growth inhibition, stronger effect = higher value
Summary of the method: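 Compounds were applied to mgt1 mutant yeast, and growth was then compared against vehicle-treated control cultures to give percent inhibition.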

[5] = NCI Yeast Anticancer Drug Screen. Data for the rad50 strain (AID 155);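 note: 0% = growth of vehicle-only cultures of the same strain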; settings: S. cerevisiae rad50 strain growth inhibition, stronger effect = higher value
Summary of the method: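 Growth of the mutant yeast was measured after compound exposure and referenced to vehicle-treated cultures.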

[6] = NCI Yeast Anticancer Drug Screen. Data for the mec2-1 strain (AID 157); settings: S. cerevisiae mec2-1 strain, stronger effect = higher value
Summary of the method: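 Compounds were applied to mec2-1 yeast cells. Their growth was then compared with that of vehicle-treated cultures to give growth inhibition.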

[7] = NCI Yeast Anticancer Drug Screen. Data for the rad14 strain (AID 159);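 note: 0% = growth of vehicle-treated control cultures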; settings: S. cerevisiae rad14 strain growth inhibition, stronger effect = higher value
Summary of the method: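 Here, inhibition of yeast growth was measured after compound exposure, using a strain with a genetic defect in DNA damage repair and vehicle-treated cultures as the reference.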

[8] = NCI Yeast Anticancer Drug Screen. Data for the sgs1 mgt1 strain (AID 161);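 note: 0% = growth of cultures given vehicle only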; settings: S. cerevisiae sgs1 mgt1 strain, stronger effect = higher value
Summary of the method: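 Yeast cells carrying a defined DNA-repair defect were exposed to test compounds. Growth inhibition was measured relative to vehicle-treated controls.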

[9] = NCI Yeast Anticancer Drug Screen. Data for the CLN2oe strain (AID 163);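 note: 0% = growth of vehicle-only control cultures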; settings: S. cerevisiae CLN2oe strain, stronger effect = higher value
Summary of the method: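 Cells of an engineered yeast line with disturbed cell-cycle regulation are treated with compound. Inhibition of growth is then calculated relative to the vehicle-treated reference.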

[10] = NCI Yeast Anticancer Drug Screen. Data for the cln2 rad14 strain (AID 165);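 note: 0% = growth equal to vehicle treated cultures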; settings: S. cerevisiae cln2 rad14 strain, stronger effect = higher value
Summary of the method: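 Strain: cln2 rad14 yeast, altered in cell cycle control and DNA damage repair. Read-out: growth inhibition vs vehicle.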

[11] = NCI Yeast Anticancer Drug Screen. Data for the bub3 strain (AID 167); settings: S. cerevisiae bub3 mutant strain, stronger effect = higher value
Summary of the method: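 Whole-cell yeast assay. The mutant strain was incubated with compounds, and growth inhibition was determined by comparison with vehicle-treated cells.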

[12] = NCI Yeast Anticancer Drug Screen. Data for the wt2 strain (AID 169);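 note: 0% = growth of vehicle-treated yeast cultures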; settings: S. cerevisiae wt2 strain growth inhibition, stronger effect = higher value
Summary of the method: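 Growth of compound-treated yeast is measured and expressed as inhibition relative to vehicle-only controls.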

[13] = NCI Yeast Anticancer Drug Screen. Data for the mlh1 strain (AID 171);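 note: 0% = growth of vehicle-treated control cultures of the same strain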; settings: S. cerevisiae mlh1 strain growth inhibition, stronger effect = higher value
Summary of the method: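 Test agents were incubated with yeast bearing a defined DNA damage repair or cell cycle control alteration; values are growth inhibition normalised to vehicle-treated cultures.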

[14] = NCI Yeast Anticancer Drug Screen. Data for the sgs1 strain (AID 173);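 note: 0% = growth of vehicle-only control cultures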; settings: S. cerevisiae sgs1 mutant, stronger effect = higher value
Summary of the method: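 Strain with an altered DNA repair or cell cycle pathway exposed to compound. Growth then measured. Value = inhibition versus vehicle control.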

[15] = NCI Yeast Anticancer Drug Screen. Data for the mlh1 rad18 strain (AID 175); settings: S. cerevisiae mlh1 rad18 strain growth inhibition, stronger effect = higher value
Summary of the method: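 A repair-deficient yeast strain is exposed to test compound, and growth is scored relative to vehicle-treated controls.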

[16] = NCI Yeast Anticancer Drug Screen. Data for the rad18 strain (AID 177); settings: S. cerevisiae rad18 mutant growth inhibition, stronger effect = higher value
Summary of the method: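 DNA-repair-defective yeast; compound treatment; growth inhibition scored against vehicle.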

[17] = at 5.0 µM (retest, dose inferred, filed as 0.5)
[18] = at 50.0 µM (retest, dose inferred, filed as 5.0)

Measured: growth inhibition

O=[n+]1c2ccc(Cl)cc2n([O-])c2ccc(Cl)cc21
inactive: [1]; at 1.2 µM 5% | [1]; at 3.7 µM 12% | [1]; at 11.0 µM 23% | [1]; at 33.0 µM 44% | [1]; at 100.0 µM 57% | [2]; at 1.2 µM -2% | [2]; at 3.7 µM 2% | [2]; at 11.0 µM 2% | [2]; at 33.0 µM 7% | [2]; at 100.0 µM 12% | [3]; at 1.2 µM 9% | [3]; at 3.7 µM 18% | [3]; at 11.0 µM 35% | [3]; at 33.0 µM 57% | [4]; at 1.2 µM -3% | [4]; at 3.7 µM -1% | [4]; at 11.0 µM 2% | [4]; at 33.0 µM 5% | [4]; at 100.0 µM 10% | [5]; at 1.2 µM 9% | [5]; at 3.7 µM 19% | [5]; [17] -9% | [5]; at 11.0 µM 39% | [5]; at 33.0 µM 61% | [5]; [18] 47% | [5]; at 50.0 µM -5.4% | [6]; at 1.2 µM -1% | [6]; at 3.7 µM 0% | [6]; [17] 1% | [6]; at 11.0 µM 2% | [6]; at 33.0 µM 9% | [6]; [18] -5% | [6]; at 50.0 µM -1% | [6]; at 100.0 µM 15% | [7]; at 1.2 µM 0% | [7]; at 3.7 µM 2% | [7]; at 11.0 µM 4% | [7]; at 33.0 µM 6% | [7]; at 100.0 µM 10% | [8]; [17] -4% | [8]; [18] 20% | [8]; at 50.0 µM 13.3% | [9]; at 1.2 µM -1% | [9]; at 3.7 µM 0% | [9]; at 11.0 µM 0% | [9]; at 33.0 µM -1% | [9]; at 100.0 µM -1% | [10]; [17] -10% | [10]; [18] -13% | [10]; at 50.0 µM -74.2% | [11]; at 1.2 µM -1% | [11]; at 3.7 µM 0% | [11]; [17] 11% | [11]; at 11.0 µM 2% | [11]; at 33.0 µM 9% | [11]; [18] 22% | [11]; at 50.0 µM -7.55% | [11]; at 100.0 µM 14% | [12]; at 1.2 µM -5% | [12]; at 3.7 µM -8% | [12]; at 11.0 µM 0% | [12]; at 33.0 µM -5% | [12]; at 100.0 µM 10% | [13]; at 1.2 µM -1% | [13]; at 3.7 µM 1% | [13]; at 11.0 µM 0% | [13]; at 33.0 µM 0% | [13]; at 100.0 µM 5% | [14]; at 1.2 µM -6% | [14]; at 3.7 µM -27% | [14]; at 11.0 µM 4% | [14]; at 33.0 µM 21% | [14]; at 100.0 µM 23% | [15]; [17] 11% | [15]; at 50.0 µM 11.7% | [16]; at 1.2 µM 4% | [16]; at 3.7 µM 12% | [16]; at 11.0 µM 25% | [16]; at 33.0 µM 37% | [16]; at 100.0 µM 63%
active: [3]; at 100.0 µM 74% | [5]; at 100.0 µM 81% | [15]; [18] 84%

O=C1NC(=O)C2C3C=CC(C3)C12 (stereo unspecified)
active: [3]; at 33.0 µM 91% | [3]; at 100.0 µM 97% | [4]; at 11.0 µM 89% | [4]; at 33.0 µM 96% | [4]; at 100.0 µM 97% | [8]; [18] 93% | [8]; at 50.0 µM 94.3% | [12]; at 11.0 µM 94% | [12]; at 33.0 µM 97% | [12]; at 100.0 µM 98% | [13]; at 11.0 µM 79% | [13]; at 33.0 µM 95% | [13]; at 100.0 µM 97% | [14]; at 11.0 µM 97% | [14]; at 33.0 µM 98% | [14]; at 100.0 µM 98%
inactive: [1]; at 1.2 µM -7% | [1]; at 3.7 µM 0% | [1]; at 11.0 µM -2% | [1]; at 33.0 µM -7% | [1]; at 100.0 µM -7% | [2]; at 1.2 µM -5% | [2]; at 3.7 µM -5% | [2]; at 11.0 µM -7% | [2]; at 33.0 µM -7% | [2]; at 100.0 µM -5% | [3]; at 1.2 µM 2% | [3]; at 3.7 µM 21% | [3]; at 11.0 µM 67% | [4]; at 1.2 µM -1% | [4]; at 3.7 µM 23% | [5]; at 1.2 µM -6% | [5]; at 3.7 µM -4% | [5]; [17] -149% | [5]; at 11.0 µM 5% | [5]; at 33.0 µM 8% | [5]; [18] -66% | [5]; at 50.0 µM 3.3% | [5]; at 100.0 µM 0% | [6]; at 1.2 µM -1% | [6]; at 3.7 µM 0% | [6]; [17] -46% | [6]; at 11.0 µM 1% | [6]; at 33.0 µM 1% | [6]; [18] -42% | [6]; at 50.0 µM -2% | [6]; at 100.0 µM -2% | [7]; at 1.2 µM -1% | [7]; at 3.7 µM 3% | [7]; at 11.0 µM 0% | [7]; at 33.0 µM -2% | [7]; at 100.0 µM -1% | [8]; [17] 31% | [9]; at 1.2 µM -4% | [9]; at 3.7 µM -1% | [9]; at 11.0 µM 0% | [9]; at 33.0 µM -6% | [9]; at 100.0 µM -3% | [10]; [17] -55% | [10]; [18] -54% | [10]; at 50.0 µM -13.2% | [11]; at 1.2 µM -5% | [11]; at 3.7 µM -4% | [11]; [17] -64% | [11]; at 11.0 µM -7% | [11]; at 33.0 µM -8% | [11]; [18] -62% | [11]; at 50.0 µM -3.55% | [11]; at 100.0 µM -5% | [12]; at 1.2 µM -5% | [12]; at 3.7 µM 40% | [13]; at 1.2 µM 1% | [13]; at 3.7 µM 12% | [14]; at 1.2 µM -4% | [14]; at 3.7 µM 63% | [15]; [17] -124% | [15]; [18] -123% | [15]; at 50.0 µM 10.6% | [16]; at 1.2 µM -2% | [16]; at 3.7 µM 0% | [16]; at 11.0 µM 0% | [16]; at 33.0 µM 0% | [16]; at 100.0 µM 1%
